This note sets out measurements from PubChem BioAssay AID493208 (National Center for Advancing Translational Sciences (NCATS), 2011).

Hit rate of the full screen: of about 44,000 compounds, about 340 (0.77%) were called active. Another 5% or so got no clear call; they are omitted. The sample holds actives, similar compounds and a random draw of the others, so the mix is not that of the screen. Unmarked numbers belong to inactive results. Calls follow the shape of the dose curve; as a rule, active = well fitted inhibition curve with a large enough effect; inconclusive = small, poorly fitted or top-dose-only effect; inactive = flat fitted curve, though single readings scatter.
Potency is read from the fitted curve at half-maximal effect.

The nature of the experiment: Acumen qHTS Assay for Inhibitors of the mTORC1 Signaling Pathway in MEF (Tsc2-/-, p53-/-) Cells: Sytravon. Also: nearly all actives have a fitted effect of over 50% in size. As to conditions: phospho-rpS6 immunofluorescence/PI, 24 h; series mostly up to 38.3 µM; activity change, negative = inhibition: at the top concentration. The text has this: NIH Molecular Libraries Probe Production Centers Network [MLPCN] NIH Chemical Genomics Center [NCGC] MLPCN Grant: NS059428-01 Assay Submitter (PI): Blenis, John; Hoffman, Greg; Harvard University NCGC Assay Overview: The mammalian target of rapamycin (mTOR) is an intracellular serine/threonine kinase Aberrant regulation of mTOR signaling plays a causative role in a number of human diseases, including cancer, benign tumors such as lymphangioleiomyomatosis (LAM) and Tuberous Sclerosis Complex (TSC), and metabolic diseases such as diabetes and obesity. This project aims to identify inhibitors of ribosomal protein S6 (rpS6) phosphorylation. The phosphorylation of rpS6 is a key event downstream of mTOR activation. The assay uses a phospho-specific antibody of phospho-rpS6 to detect inhibitors of mTOR activation. Mutations in the Tsc1 and Tsc2 genes are the underlying genetic lesions responsible for TSC, causing constitutive activation of the mTORC1 pathway and leading to profound effects on cell metabolism. Aberrant metabolism in cancer has recently received significant attention as a target to develop therapeutic agents in the treatment of cancer.1 As Tsc2-/- cells have lost the ability to respond to energy and growth factor deprivation, these cells are unable to properly down regulate cellular biosynthetic processes in response to metabolic stress, and are thus extremely sensitive to glucose deprivation-induced death.2 A central goal of this project is to explore the unique cell survival and metabolic properties of cells with Tsc1 or Tsc2 by screening for compounds that selectively target the Tsc2-/- MEFs by screening both Tsc2-/- and WT MEF cell lines. We hope to better understand these aspects of TSC physiology in order to exploit them for therapeutic benefit.
NCGC Acumen Assay Protocol Summary: For quantitative high throughput analysis of mTORC1 signaling, we developed a cell-based assay for immuno-fluorescence based detection of rpS6 phosphorylation on the Acumen Explorer that will be used a platform for the primary small molecule screen. Mouse embryonic fibroblasts (MEFs) are cultured in 1536-well plates using DMEM + 10% FBS. Twenty-four hrs after plating, test compounds (solubilized in DMSO) are delivered and incubated with the cells for 24 hrs at 37 degree Celsius. Following the incubation, media with compound is aspirated and the cells are fixed in 4% paraformaldehyde (PFA) containing PBS + 0.2% TX-100. Next, PFA is aspirated, cells are washed two times with PBS plus 0.2% TX-100 and the cells are blocked for 1 hr at room temperature (blocking buffer: LiCOR Blocking Buffer plus 0.2% TX-100). […] Cells are washed two times with PBS plus 0.2% TX-100, and stained with 10 uM propidium iodide (PI) for 20-25 minutes for cell number measurement (1:500 dilution of Hoescht staining is also added for IN Cell imaging). The plates are scanned on the Acumen Explorer laser scanning instrument (TTP Labtech) using the 488nm laser for simultaneous excitation of the Alexa-488 and PI. […] The normalized phospho-S6 staining is calculated as the ratio of the integrated Alexa 488 intensity divided by the integrated PI intensity for the single concentration rapamycin control (7.5 nM) and DMSO columns. […] Inhibition of the pathway is defined based on the normalized phospho-S6 intensity in rapamycin treated cells. Active cells are defined as those with a normalized phospho-S6 staining above this threshold, and each treatment is reported as the % positive cells in the well, where thresholds are defined by selecting wells with the highest and lowest signal and differentiating between the % non-active and % active populations. In addition to the pathway specific phospho-S6 endpoint, the number of PI stained cells from the Acumen is recorded as a measure of cell viability. The primary screen was performed with a MEF cell line in a defined genetic background, Tsc2-/-, p53-/- cell line stably transfected with an empty vector control (Tsc2-/- MEF).
Consider `COc1cccc(C(=O)Nc2ccc3nc4n(c(=O)c3c2)CCCCC4)c1`, for which the “activity change, negative = inhibition” value was -1.75%.
As for `CC1=C(C(=O)OCC(C)C)C(c2ccc(OCc3ccccc3)cc2)N2C(=O)CCSC2=N1` (stereo not drawn), the “activity change, negative = inhibition” value is -27.7%.
Still for that read-out and setting: with `COc1cccc(C(=O)Nc2nnc(S(=O)(=O)N3CCOCC3)s2)c1` the figure was 0%; with `Cc1nn(CC(=O)N2CCN(c3cccc(C(F)(F)F)c3)CC2)c(=O)c2cc3sccc3n12`, 1.19%; with `O=C(Cn1c(=O)n(-c2ccc(F)cc2)c(=O)c2sc3ccccc3c21)NC1CCCC1`, 6.67%.
Still for that read-out and setting: with `Cc1cc2ccccc2n1CCNC(=O)c1ccc(F)cc1` the figure was 1.95%.
Still for that read-out and setting: with `Cc1nc2ccn(Cc3cccs3)c(=O)c2cc1C(=O)NCc1ccc(Cl)cc1` the figure was -5.14%; with `COC(=O)c1ccccc1NC(=O)Cn1c(=O)cc(C)c2c(C)nn(-c3cccc(Cl)c3C)c21`, 3.23%.
Regarding `Cn1c(=O)oc2cc(S(=O)(=O)CCC(=O)NCCc3ccc(Cl)cc3)ccc21`, the “activity change, negative = inhibition” value is -10.6%.
For the compound `COc1cc(NC(=O)c2cc(C3CC3)nc3c2c(C)nn3-c2ccccc2)cc(OC)c1`, the “activity change, negative = inhibition” value was 2.09%.
For the compound `Cc1ccc(C)c(N2CCN(CCCNC(=O)Nc3ccc(Cl)cc3)CC2)c1`, the Potency was 18.5 µM (active).
On to `COc1ccc(N2CCN(c3cc(C)nc4nncn34)CC2)cc1`, for which the “activity change, negative = inhibition” value is -1.3%.
Take `CC1CCCCN1CCCNC(=O)Cn1ncc2c([nH]c3ccccc32)c1=O` (stereo not drawn): the “activity change, negative = inhibition” value is -1.23%.
On the same count and under the same terms, with `COC(=O)c1cc(NC(=O)c2cnc(SC)nc2-c2ccccc2)cc(C(=O)OC)c1` the figure was -1.13%.
For the compound `CCOC(=O)c1c(C)[nH]c(CCC(=O)NCCCN2CCN(c3cc(C)ccc3C)CC2)c1C`, the Potency is 13.1 µM (active).
For `Cc1ccc(NC(=O)c2cc3cc(C)ccc3n2C)cc1`, the “activity change, negative = inhibition” value was -1.67%.
Consider `CCN1CCN(c2cc(C)c3cc(NC(=O)c4cc(Cl)ccc4OC)ccc3n2)CC1`, for which the Potency is 2.61 µM (active).
As for `CCOC(=O)c1ccc(NC(=O)c2c(NCc3cccs3)sc3c2CCCC3)cc1`, the “activity change, negative = inhibition” value was -12.1%.
`O=C(CCOc1ccccc1)N(Cc1cccnc1)c1nc2ccc(Cl)cc2s1`: the “activity change, negative = inhibition” value is -0.351%.
For `CCc1cccc(C)c1Nc1c(-c2ccc(N(C)C)cc2)nc2ncccn12`, the Potency is 13.1 µM (active).
On to `Cc1ccccc1NC(=O)Cn1cc(C(=O)c2cccs2)c2ccccc21`, for which the “activity change, negative = inhibition” value was -14.7%.
For `COc1ccccc1Nc1c2c(nc3ccc(NC(=O)/C=C/c4cc(OC)c(OC)c(OC)c4)cc13)CCCC2`, the Potency was 3.29 µM (active).
`CCCCS(=O)(=O)c1oc(-c2cccs2)nc1S(=O)(=O)c1ccccc1`: the Potency is 0.414 µM (active).
Regarding `CCOc1ccc(C(=O)/C=C/c2cn(CC(O)CN3CCCCCC3)c3ccccc23)cc1` (stereo not drawn), the Potency was 14.7 µM (active).
With `Cc1c(NC(=O)c2cc(-c3ccc(Br)cc3)on2)c(=O)n(-c2ccccc2)n1C`, the “activity change, negative = inhibition” value is -28.7%.
Take `CCCn1ccc2c(OCC(=O)NCc3ccc(F)cc3)cccc2c1=O`: the “activity change, negative = inhibition” value is -1.85%.
For the compound `CCC(=O)N1CCc2cc(CNC(=O)Nc3ccccc3Cl)ccc21`, the “activity change, negative = inhibition” value is -1.13%.
Regarding `Cc1cc(C)c2oc(-c3cccc(NC(=O)c4cccc(F)c4)c3C)nc2c1`, the “activity change, negative = inhibition” value is 0.309%.
Same read-out and setting: the result for `CC(=O)c1cccc(NC(=O)CSc2nc3c(c(=O)[nH]2)CCC3)c1` reads 2.41%; that for `CCOc1ccc(NC(=O)CN(Cc2ccccc2)S(=O)(=O)c2ccc(Cl)cc2)cc1`, 3.52%.
Same read-out and setting: with `Cc1ccc(Cl)cc1NC(=O)CCC(=O)N1CC(C)Sc2ccccc21` (stereo not drawn) the figure was 0%; with `Cc1ccc(-c2nc(SCc3ccc(Br)cc3)n3[nH]c(=O)cc3n2)cc1`, -2.33%.
Regarding `CCCN1C(=O)C(O)(CC(=O)c2ccc(CC)cc2)c2cc(Br)ccc21` (stereo not drawn), the Potency is 4.65 µM (active).
On to `Cc1ccc(S(=O)(=O)c2nc(-c3ccco3)oc2SCC(=O)Nc2ccc(F)cc2)cc1`, for which the “activity change, negative = inhibition” value was -0.694%.
For the compound `CCOc1cccc(CC(=O)N2CCc3c([nH]c4ccccc34)C2c2ccc(OC)cc2)c1OCC` (stereo not drawn), the “activity change, negative = inhibition” value was 9.34%.
As for `COc1ccc(CNC(=O)c2cc3cccc(OC)c3oc2=O)cc1`, the “activity change, negative = inhibition” value is -8.78%.
Take `COc1ccc(C)cc1NC(=O)COCc1cc(-c2cccs2)on1`: the “activity change, negative = inhibition” value is 7.46%.
On the same count and under the same terms, the result for `COc1cccc(CNC(=O)CSc2c3c(nc4cc(Cl)ccc24)CCCC3)c1` reads 3.18%.
As for `CN(C)S(=O)(=O)c1ccc(C(=O)N(Cc2cccnc2)c2nc3c(F)cc(F)cc3s2)cc1`, the “activity change, negative = inhibition” value is -8.48%.
In the case of `O=C(NCc1ccccc1)c1cc(-c2cccc(Cl)c2)on1`, the “activity change, negative = inhibition” value is -24.7%.
On the same count and under the same terms, with `Cc1nc2c(c(C)nn2-c2ccccc2)c(C)c1CCC(=O)NCCc1ccc(Cl)cc1` the figure was 3.24%; with `COc1ccccc1NC(=O)c1sc2nc(C)c(C(=O)Nc3ccc(Cl)cc3)c(-c3ccc(Br)cc3)c2c1N`, 0%.
As for `Cc1ccc(NC(=O)c2nc(S(=O)(=O)Cc3cccc(C)c3)ncc2Cl)cc1`, the Potency is 5.85 µM (active).
With `CCc1ccc(NC(=O)c2cc(S(=O)(=O)NC3CCCCCC3)ccc2F)cc1`, the “activity change, negative = inhibition” value is -22.4%.
On the same count and under the same terms, the result for `CN(C)CCCn1c(-c2ccc(Cl)cc2)csc1=Nc1ccccc1` reads -15.6%; that for `CCOc1ccc(N(Cc2ccccc2)C(=O)c2nc(SCC)ncc2Cl)cc1`, -13%.
Regarding `CSc1nc(-c2ccccc2Cl)nc2c1Cc1c(CO)cnc(C)c1O2`, the “activity change, negative = inhibition” value was 2.72%.
The same measure, in the same setting: the result for `Cc1ccc(CNC(=O)CSc2c3c(nc4cc(Cl)ccc24)CCCC3)cc1` reads -6.2%.
